High-throughput results (PubChem)
Hits are enriched below; roughly 9.9% of the tested compounds scored in any of these assays.
KB-V1 cytotox: KB-V1 MDR subline cytotoxicity. KB-V1 MDR cells viability, CellTiter-Glo, 72 h. Potency, µM (highest dose often 46.1 µM), actives largely listed as cytotoxic. 400,000 compounds, 3.4% hits. AID 1347076; note: nearly all actives have a fitted effect of over 60% in size
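Cytotoxicity via CellTiter-Glo luminescence after 72 h compound exposure at 37 degrees C. Cells: drug-selected KB-V1 line, DMEM phenol-red free plus 10% FBS. Compounds tested at multiple concentrations; normalized data fitted to concentration-effect curves.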
SW480 rerep: inducers of DNA re-replication in SW480 colon cancer cells. AID 624297. 340,000 compounds, 1.8% hits. SW480 DNA re-replication, Hoechst DNA content imaging, 48 h. Potency, µM (highest dose often 46.1 µM), actives largely listed as activators; note: nearly all actives have a fitted effect of over 55% in size
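Quantitative HTS format with DMSO vehicle controls; 48 hr drug incubation at 37 C, then 40 min Hoechst staining and scanning imager measurement at 405 nm excitation.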
MCF10A rerep: induces DNA re-replication in MCF 10a normal breast cells; MCF 10A DNA re-replication, Hoechst nuclear intensity, 48 h; Potency, µM (doses to about 46.1 µM), actives largely listed as activators; 350,000 compounds, 2.9% hits; AID 624296; note: nearly all actives have a fitted effect of over 50% in size
IL-1B inflam inh: inflammasome signaling inhibition, IL-1 beta readout; 360,000 compounds, 4.7% hits; THP-1 LPS/ATP IL-1B secretion, AlphaLISA, 16 h; stronger effect = lower value; activity change, % at 57.5 µM; in the data active = activity change below about -50%; inconclusive = mostly about -30% to -49%
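Secreted IL-1B measured by AlphaLISA bead assay after 16 h compound exposure of THP-1 cells; compounds (final up to 57.5 uM) added 1 h before LPS (250 ng/mL) and ATP (1.25 mM) stimulation; lower signal means less secretion.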
KB-3-1 tox: kills parental KB-3-1 adenocarcinoma cells; KB-3-1 viability, CellTiter-Glo ATP luminescence, 72 h; Potency, µM (series often up to 46.1 µM), most hits filed as cytotoxic; 400,000 compounds, 1.4% hits; AID 1347075; note: nearly all actives have a fitted effect of over 60% in size
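Cytotoxicity in the drug-sensitive parental line KB-3-1 was scored as loss of CellTiter-Glo luminescence following 72 h incubation with compound. Values come from curve fitting of normalized concentration-response data.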
Each line names hits and unclear results; the compound was inactive in the other large screens. Unless noted, calls come from the whole dose curve; as a rule, active = well fitted curve in the direction sought with a large enough effect; inconclusive = small, poorly fitted or top-dose-only effect, or another doubt; inactive = no such curve, though single readings can be large; an effect the other way counts as inactive or inconclusive.

O=C(Nc1ccc(NC(=O)c2cccs2)cc1)c1cccs1	none
Cc1cc(C)cc(OCC(=O)Nc2ccc(N3CCCC3)cc2)c1	none
O=C(NC1CCCCC1)C(c1cccnc1)N(C(=O)CCl)c1ccccc1Cl (stereo not drawn)	KB-V1 cytotox inconclusive, SW480 rerep inconclusive, IL-1B inflam inh -89, KB-3-1 tox 10µM
O=[N+]([O-])c1ccc(C=NNc2ccccc2)cc1	MCF10A rerep inconclusive
O=C1/C(=C/c2ccncc2)SC(=S)N1Cc1ccccc1	KB-V1 cytotox inconclusive, SW480 rerep inconclusive, MCF10A rerep inconclusive, IL-1B inflam inh -82, KB-3-1 tox inconclusive
CCN(CC)c1ccc(C=Nc2cc(C)ccc2C)c(O)c1	KB-V1 cytotox 23µM, SW480 rerep inconclusive, KB-3-1 tox inconclusive
OCC[N+]1(CCc2ccccc2)CCOCC1	none (no result: SW480 rerep, MCF10A rerep, IL-1B inflam inh)
COCCn1c(N)c(C(=O)NCC2CCCO2)c2nc3ccccc3nc21 (stereo not drawn)	KB-V1 cytotox inconclusive, SW480 rerep 10µM, MCF10A rerep inconclusive
O=C(OCCOc1ccccc1)c1cccc(S(=O)(=O)N2CCOCC2)c1	KB-V1 cytotox 18.4µM
O=C(Nc1cccc(Cl)c1)C1CCCN(S(=O)(=O)c2ccc(F)cc2)C1 (stereo not drawn)	KB-V1 cytotox 6.5µM, IL-1B inflam inh -51, KB-3-1 tox inconclusive
Cc1ccc(OCc2cnc(Cl)s2)c(C)c1	none
O=C(NCCc1nc2ccccc2[nH]1)/C(=C/c1ccc2c(c1)OCO2)NC(=O)c1ccccc1Cl	IL-1B inflam inh -84.2
CCOC(=O)c1sc2nc(C(C)C)c3c(c2c1N)CCC3	KB-V1 cytotox inconclusive, SW480 rerep 18.4µM, MCF10A rerep 3.66µM
Cc1c(C(=O)NCc2cccnc2)oc2ccc(S(=O)(=O)N3CCCCC3)cc12	KB-V1 cytotox inconclusive, KB-3-1 tox inconclusive
CC1CCCCN1C(=O)COC(=O)/C=C/c1ccc2ccccc2n1 (stereo not drawn)	SW480 rerep inconclusive, MCF10A rerep inconclusive, IL-1B inflam inh -54
O=C1c2cccc3c2[C@@H](CCC3)CN1[C@@H]1CN2CCC1CC2	none (no result: KB-V1 cytotox, IL-1B inflam inh, KB-3-1 tox)
CCOC(=O)C1=C(COC(=O)CCOc2ccc(OC)cc2)NC(=O)NC1C (stereo not drawn)	none
Cc1cc(Cl)ccc1Oc1ncc(-c2ccc(Cl)cc2)cn1	KB-V1 cytotox 18µM
C=CCNc1nc(NCCOC)c2sc(-c3ccccc3)cc2n1	KB-V1 cytotox inconclusive, IL-1B inflam inh -112.9 (no result: SW480 rerep, MCF10A rerep)
COc1ccc(Nc2nc(C)nc3c2nnn3Cc2ccccc2)cc1OC	KB-V1 cytotox inconclusive
Cc1ccc(S(=O)(=O)N2CCN(C(=O)CSc3ccc(Cl)cc3)CC2)cc1	MCF10A rerep inconclusive, IL-1B inflam inh -61
O=C(CSc1nc2ccsc2c(=O)n1Cc1ccccc1Cl)NCc1ccc(Cl)cc1	KB-V1 cytotox inconclusive (no result: SW480 rerep, MCF10A rerep, IL-1B inflam inh)
O=C(CCS(=O)(=O)c1ccc(F)cc1)N1CCOCC1	none
O=C(c1ccccn1)N1N=C2/C(=C/c3ccc(F)cc3)CCCC2C1c1ccc(F)cc1 (stereo not drawn)	KB-V1 cytotox inconclusive, MCF10A rerep inconclusive, IL-1B inflam inh -55
COc1cc(OC)cc(C(=O)Nc2nc(-c3ccccc3)c(-c3ccccc3)o2)c1	SW480 rerep inconclusive, KB-3-1 tox inconclusive
Cc1ccc(/C=N/Nc2ccccn2)s1	KB-3-1 tox inconclusive
Cc1cc(C)nc(Nc2ccc(O)cc2)n1	none
COc1ccc(C(=O)C2CCCN(C(=O)/C=C/c3ccccn3)C2)c(C)c1 (stereo not drawn)	KB-V1 cytotox inconclusive
COc1ccccc1C(=O)C1CCCN(C(=O)CCn2cnnn2)C1 (stereo not drawn)	none
C[N+](C)(C)CCC(=O)N1C/C(=C/c2ccccc2)C(=O)/C(=C\c2ccccc2)C1	KB-V1 cytotox 10.3µM, SW480 rerep 0.731µM, MCF10A rerep inconclusive, IL-1B inflam inh -98.5, KB-3-1 tox inconclusive
COc1ccc(NC(=O)CN(c2cc(C)cc(C)c2)S(=O)(=O)c2c(C)noc2C)cc1Cl	none (no result: SW480 rerep, MCF10A rerep, IL-1B inflam inh)
Cc1ccc(S(=O)(=O)N2CCN(CC(=O)Nc3ccc([N+](=O)[O-])cc3)CC2)cc1C	KB-V1 cytotox 18µM, IL-1B inflam inh inconclusive
c1ccc(CNCCCn2cnc3c(OCc4ccccc4)ncnc32)cc1	MCF10A rerep inconclusive
CC12CCC(C(=O)CC1=O)C2(C)C (stereo not drawn)	none
Cc1ccc(NC(=O)N2CCN(Cc3ccc4c(c3)OCO4)CC2)cc1	KB-V1 cytotox 20.6µM
